Reference: PMC11006913
Substitutions are numbered along the chain they refer to.

Assays:
Experiment in all cases: PBM; 200 nM protein, PBS
Settings in all cases: dsDNA, one strand shown
HOXC9 [1] = target: HOXC9 (Homo sapiens, UniProt P31274 178-260, K195R)
HOXC9 [2] = target: HOXC9 (Homo sapiens, UniProt P31274 178-260)
ALX3 [3] = target: ALX3 (Homo sapiens, UniProt O95076 139-225, N203Q)
HOXC9 [4] = target: HOXC9 (Homo sapiens, UniProt P31274 178-260, R193K)
ALX3 [5] = target: ALX3 (Homo sapiens, UniProt O95076 139-225)
VAX1 [6] = target: VAX1 (Homo sapiens, UniProt Q5SQQ9 86-172)
ALX3 [7] = target: ALX3 (Homo sapiens, UniProt O95076 139-225, L168Q)
HOXC9 [8] = target: HOXC9 (Homo sapiens, UniProt P31274 178-260, R222W)
ALX3 [9] = target: ALX3 (Homo sapiens, UniProt O95076 139-225, L168V)
VAX1 [10] = target: VAX1 (Homo sapiens, UniProt Q5SQQ9 86-172, T142I)
ALX3 [11] = target: ALX3 (Homo sapiens, UniProt O95076 139-225, N203S)
VAX1 [12] = target: VAX1 (Homo sapiens, UniProt Q5SQQ9 86-172, K157R)
NKX2-6 [13] = target: T1, NKX2-6 (Homo sapiens, UniProt A6NCS4 118-204)
T1 sequence: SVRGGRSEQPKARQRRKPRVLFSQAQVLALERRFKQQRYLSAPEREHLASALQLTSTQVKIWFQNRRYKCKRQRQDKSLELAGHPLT

NKX2-6 [14] = target: T2, NKX2-6 (Homo sapiens, UniProt A6NCS4 118-204, F151L)
T2 sequence: T1 sequence with F34L

HOXD13 [15] = target: HOXD13 (Homo sapiens, UniProt P35453 263-343, T313R)
HOXD13 [16] = target: HOXD13 (Homo sapiens, UniProt P35453 263-343)
HOXD13 [17] = target: HOXD13 (Homo sapiens, UniProt P35453 263-343, T313A)
MSX2 [18] = target: MSX2 (Homo sapiens, UniProt P35548 130-214, R199I)
MSX2 [19] = target: MSX2 (Homo sapiens, UniProt P35548 130-214)
MSX2 [20] = target: MSX2 (Homo sapiens, UniProt P35548 130-214, F161Y)
PITX2 = PITX2 (Homo sapiens, UniProt Q99697 72-157)

HOXC9 (Homo sapiens, UniProt P31274 178-260, K195R), sequence (P31274 178-260 K195R): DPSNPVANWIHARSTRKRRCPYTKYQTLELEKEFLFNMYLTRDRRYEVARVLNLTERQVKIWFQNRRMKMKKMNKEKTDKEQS
HOXC9 (Homo sapiens, UniProt P31274 178-260, R193K), sequence (P31274 178-260 R193K): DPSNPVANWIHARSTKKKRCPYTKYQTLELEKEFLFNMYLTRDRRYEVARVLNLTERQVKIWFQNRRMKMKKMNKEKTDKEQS
HOXC9 (Homo sapiens, UniProt P31274 178-260, R222W), sequence (P31274 178-260 R222W): as the sequence (P31274 178-260 R193K) above, with K16R, R45W counted along it
HOXC9 (Homo sapiens, UniProt P31274 178-260), sequence (P31274 178-260): as the sequence (P31274 178-260 R193K) above, with K16R counted along it
HOXD13 (Homo sapiens, UniProt P35453 263-343, T313R), sequence (P35453 263-343 T313R): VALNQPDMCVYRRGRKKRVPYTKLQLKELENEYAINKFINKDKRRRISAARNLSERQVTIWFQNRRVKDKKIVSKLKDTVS
HOXD13 (Homo sapiens, UniProt P35453 263-343, T313A), sequence (P35453 263-343 T313A): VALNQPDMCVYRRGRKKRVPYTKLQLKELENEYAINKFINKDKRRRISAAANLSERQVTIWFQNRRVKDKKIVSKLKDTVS
HOXD13 (Homo sapiens, UniProt P35453 263-343), sequence (P35453 263-343): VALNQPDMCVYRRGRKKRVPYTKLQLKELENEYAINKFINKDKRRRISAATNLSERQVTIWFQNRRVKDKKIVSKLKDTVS
ALX3 (Homo sapiens, UniProt O95076 139-225, L168Q), sequence (O95076 139-225 L168Q): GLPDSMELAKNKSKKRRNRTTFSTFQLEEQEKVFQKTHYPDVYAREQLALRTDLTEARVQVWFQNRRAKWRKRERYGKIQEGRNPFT
MSX2 (Homo sapiens, UniProt P35548 130-214, R199I), sequence (P35548 130-214 R199I): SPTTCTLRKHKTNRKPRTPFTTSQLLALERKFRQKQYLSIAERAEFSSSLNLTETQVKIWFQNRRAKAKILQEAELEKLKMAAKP
ALX3 (Homo sapiens, UniProt O95076 139-225, N203Q), sequence (O95076 139-225 N203Q): as the sequence (O95076 139-225 L168Q) above, with Q30L, N65Q counted along it
VAX1 (Homo sapiens, UniProt Q5SQQ9 86-172, K157R), sequence (Q5SQQ9 86-172 K157R): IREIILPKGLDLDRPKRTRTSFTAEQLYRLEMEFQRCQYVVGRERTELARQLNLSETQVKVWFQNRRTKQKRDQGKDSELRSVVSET
MSX2 (Homo sapiens, UniProt P35548 130-214, F161Y), sequence (P35548 130-214 F161Y): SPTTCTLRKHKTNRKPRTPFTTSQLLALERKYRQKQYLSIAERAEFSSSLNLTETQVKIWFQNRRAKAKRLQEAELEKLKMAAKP
ALX3 (Homo sapiens, UniProt O95076 139-225, N203S), sequence (O95076 139-225 N203S): as the sequence (O95076 139-225 L168Q) above, with Q30L, N65S counted along it
ALX3 (Homo sapiens, UniProt O95076 139-225), sequence (O95076 139-225): as the sequence (O95076 139-225 L168Q) above, with Q30L counted along it
MSX2 (Homo sapiens, UniProt P35548 130-214), sequence (P35548 130-214): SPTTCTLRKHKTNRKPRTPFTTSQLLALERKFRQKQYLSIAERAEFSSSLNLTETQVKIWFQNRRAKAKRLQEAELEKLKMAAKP
VAX1 (Homo sapiens, UniProt Q5SQQ9 86-172, T142I), sequence (Q5SQQ9 86-172 T142I): as the sequence (Q5SQQ9 86-172 K157R) above, with T57I, R72K counted along it
ALX3 (Homo sapiens, UniProt O95076 139-225, L168V), sequence (O95076 139-225 L168V): as the sequence (O95076 139-225 L168Q) above, with Q30V counted along it
VAX1 (Homo sapiens, UniProt Q5SQQ9 86-172), sequence (Q5SQQ9 86-172): as the sequence (Q5SQQ9 86-172 K157R) above, with R72K counted along it

CCTCCCAG
binding signal (HOXC9 [1]): 9.59 upbm affinity estimate (log intensity, higher = more binding, comparable within an allelic series)
binding signal (HOXC9 [2]): 9.7 upbm affinity estimate (log intensity, higher = more binding, comparable within an allelic series)
binding signal (ALX3 [3]): 7.74 upbm affinity estimate (log intensity, higher = more binding, comparable within an allelic series)
binding signal (HOXC9 [4]): 9.59 upbm affinity estimate (log intensity, higher = more binding, comparable within an allelic series)
binding signal (ALX3 [5]): 7.69 upbm affinity estimate (log intensity, higher = more binding, comparable within an allelic series)
binding signal (VAX1 [6]): 7.07 upbm affinity estimate (log intensity, higher = more binding, comparable within an allelic series)
binding signal (ALX3 [7]): 7.76 upbm affinity estimate (log intensity, higher = more binding, comparable within an allelic series)
binding signal (HOXC9 [8]): 9.67 upbm affinity estimate (log intensity, higher = more binding, comparable within an allelic series)
binding signal (ALX3 [9]): 7.74 upbm affinity estimate (log intensity, higher = more binding, comparable within an allelic series)
binding signal (VAX1 [10]): 7.13 upbm affinity estimate (log intensity, higher = more binding, comparable within an allelic series)
binding signal (ALX3 [11]): 7.72 upbm affinity estimate (log intensity, higher = more binding, comparable within an allelic series)
binding signal (VAX1 [12]): 6.95 upbm affinity estimate (log intensity, higher = more binding, comparable within an allelic series)

CCTCTCCA
binding signal (HOXC9 [1]): 9.58 upbm affinity estimate (log intensity, higher = more binding, comparable within an allelic series)
binding signal (HOXC9 [2]): 9.63 upbm affinity estimate (log intensity, higher = more binding, comparable within an allelic series)
binding signal (NKX2-6 [13]): 11.5 upbm affinity estimate (log intensity, higher = more binding, comparable within an allelic series)
binding signal (HOXC9 [4]): 9.69 upbm affinity estimate (log intensity, higher = more binding, comparable within an allelic series)
binding signal (NKX2-6 [14]): 9.51 upbm affinity estimate (log intensity, higher = more binding, comparable within an allelic series)
binding signal (HOXC9 [8]): 9.7 upbm affinity estimate (log intensity, higher = more binding, comparable within an allelic series)

CTTATAAA
binding signal (HOXC9 [1]): 11.3 upbm affinity estimate (log intensity, higher = more binding, comparable within an allelic series)
binding signal (HOXC9 [2]): 11.2 upbm affinity estimate (log intensity, higher = more binding, comparable within an allelic series)
binding signal (HOXD13 [15]): 10.7 upbm affinity estimate (log intensity, higher = more binding, comparable within an allelic series)
binding signal (HOXC9 [4]): 11.2 upbm affinity estimate (log intensity, higher = more binding, comparable within an allelic series)
binding signal (HOXD13 [16]): 11.8 upbm affinity estimate (log intensity, higher = more binding, comparable within an allelic series)
binding signal (HOXD13 [17]): 11.5 upbm affinity estimate (log intensity, higher = more binding, comparable within an allelic series)

GGAGAACC
binding signal (HOXC9 [1]): 9.48 upbm affinity estimate (log intensity, higher = more binding, comparable within an allelic series)
binding signal (HOXC9 [2]): 9.62 upbm affinity estimate (log intensity, higher = more binding, comparable within an allelic series)
binding signal (HOXD13 [15]): 9.57 upbm affinity estimate (log intensity, higher = more binding, comparable within an allelic series)
binding signal (HOXC9 [4]): 9.52 upbm affinity estimate (log intensity, higher = more binding, comparable within an allelic series)
binding signal (HOXD13 [16]): 9.46 upbm affinity estimate (log intensity, higher = more binding, comparable within an allelic series)
binding signal (HOXD13 [17]): 9.73 upbm affinity estimate (log intensity, higher = more binding, comparable within an allelic series)
binding signal (HOXC9 [8]): 9.79 upbm affinity estimate (log intensity, higher = more binding, comparable within an allelic series)

GCGTCGCC
binding signal (HOXC9 [1]): 9.69 upbm affinity estimate (log intensity, higher = more binding, comparable within an allelic series)
binding signal (HOXC9 [2]): 9.74 upbm affinity estimate (log intensity, higher = more binding, comparable within an allelic series)
binding signal (MSX2 [18]): 9.45 upbm affinity estimate (log intensity, higher = more binding, comparable within an allelic series)
binding signal (HOXC9 [4]): 9.48 upbm affinity estimate (log intensity, higher = more binding, comparable within an allelic series)
binding signal (MSX2 [19]): 9.4 upbm affinity estimate (log intensity, higher = more binding, comparable within an allelic series)
binding signal (HOXC9 [8]): 9.77 upbm affinity estimate (log intensity, higher = more binding, comparable within an allelic series)
binding signal (MSX2 [20]): 9.49 upbm affinity estimate (log intensity, higher = more binding, comparable within an allelic series)

CCTACTCG
binding signal (HOXC9 [1]): 9.67 upbm affinity estimate (log intensity, higher = more binding, comparable within an allelic series)
binding signal (HOXC9 [2]): 9.65 upbm affinity estimate (log intensity, higher = more binding, comparable within an allelic series)
binding signal (PITX2): 8.18 upbm affinity estimate (log intensity, higher = more binding, comparable within an allelic series)
binding signal (HOXC9 [4]): 9.59 upbm affinity estimate (log intensity, higher = more binding, comparable within an allelic series)
binding signal (HOXC9 [8]): 9.71 upbm affinity estimate (log intensity, higher = more binding, comparable within an allelic series)

ATTGTATG
binding signal (HOXC9 [1]): 11.1 upbm affinity estimate (log intensity, higher = more binding, comparable within an allelic series)
binding signal (HOXC9 [2]): 11 upbm affinity estimate (log intensity, higher = more binding, comparable within an allelic series)
binding signal (HOXC9 [4]): 11.1 upbm affinity estimate (log intensity, higher = more binding, comparable within an allelic series)
